# Values joined by “and” are separate entries in the source; they are usually repeats but may differ in a detail not shown here. Equal entries are not always repeated. Results filed as inconclusive are left out. Where a call stands in place of a potency, no number is given. Some structures have more than one record in an assay (separate samples or runs), and their calls can disagree. Active and inactive are the calls of the source. Calls come from the whole dose curve; as a rule, active = well fitted curve in the direction sought with a large enough effect; inconclusive = small, poorly fitted or top-dose-only effect, or another doubt; inactive = no such curve, though single readings can be large; an effect the other way counts as inactive or inconclusive.
# Tests used:
# [1] = target: Metallo-beta-lactamase type 2 (Klebsiella pneumoniae) (UniProt C7C422); experiment: qHTS to identify inhibitors of the New Delhi Metallo-beta-lactamase (NDM): assay validation screen against the NCATS LOPAC Collection (AID 1794843);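 note: nitrocefin turnover by NDM-1 measured as 485 nm absorbance at plateau; series mostly up to about 38 µM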
# Sequence of Metallo-beta-lactamase type 2 (Klebsiella pneumoniae) (C7C422 whole entry, looked up): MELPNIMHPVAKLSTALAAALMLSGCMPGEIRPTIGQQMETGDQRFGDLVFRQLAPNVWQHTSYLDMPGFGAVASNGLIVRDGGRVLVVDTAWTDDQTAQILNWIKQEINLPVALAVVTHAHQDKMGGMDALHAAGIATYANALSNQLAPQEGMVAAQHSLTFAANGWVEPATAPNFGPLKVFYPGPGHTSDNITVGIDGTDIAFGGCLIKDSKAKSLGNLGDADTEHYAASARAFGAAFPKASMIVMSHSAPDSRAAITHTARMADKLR
# Summary of the method: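 Nitrocefin hydrolysis (50 uM substrate stock) by NDM-1, 2 nM final, was followed by 485 nm absorbance after compound preincubation; buffer was 50 mM HEPES pH 7.0, 1 uM ZnSO4, 0.01% Tween20.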
# [2] = target: Glutathione peroxidase 1 (Homo sapiens) (UniProt P07203); experiment: Primary qHTS Assay for Inhibitors of Recombinant Selenoprotein Glutathione Peroxidase 1 (GPX1) (AID 1845191); note: nearly all actives have a fitted effect of over 65% in size; note: potency is the fitted concentration of half-maximal effect
# Sequence of Glutathione peroxidase 1 (Homo sapiens) (P07203 whole entry, looked up): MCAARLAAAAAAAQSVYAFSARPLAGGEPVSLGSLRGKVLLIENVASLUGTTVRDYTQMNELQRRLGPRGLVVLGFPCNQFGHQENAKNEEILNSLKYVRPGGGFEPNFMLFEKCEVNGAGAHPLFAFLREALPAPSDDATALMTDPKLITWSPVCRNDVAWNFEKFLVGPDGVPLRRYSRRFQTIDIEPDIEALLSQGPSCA
# Summary of the method: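 NADPH consumption tracked by fluorescence at 340/450 nm between t=0 and t=15 min, room temperature. Final mix: 10 nM GPX1, 100 nM glutathione reductase, 1 mM GSH, 0.5 mM NADPH, 0.5 mM cumene hydroperoxide, 0.01% BSA; 30 min compound–enzyme preincubation.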
# [3] = target: Phospholipid hydroperoxide glutathione peroxidase GPX4 (Homo sapiens) (UniProt P36969); experiment: Primary qHTS Assay for Inhibitors of Recombinant Selenoprotein Glutathione Peroxidase 4 (GPX4) (AID 1845192); note: nearly all actives have a fitted effect of over 65% in size; note: potency is the fitted concentration of half-maximal effect
# Sequence of Phospholipid hydroperoxide glutathione peroxidase GPX4 (Homo sapiens) (P36969 whole entry, looked up): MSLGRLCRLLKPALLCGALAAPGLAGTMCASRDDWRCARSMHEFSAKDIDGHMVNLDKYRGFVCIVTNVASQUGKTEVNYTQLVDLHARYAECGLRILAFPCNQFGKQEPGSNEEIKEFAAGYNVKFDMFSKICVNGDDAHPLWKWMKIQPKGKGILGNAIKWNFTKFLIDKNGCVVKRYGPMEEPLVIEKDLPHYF
# Summary of the method: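 NADPH consumption followed by fluorescence at 340/450 nm, t=0 and after 15 min at room temperature. Reaction started with cumene hydroperoxide (0.5 mM final) after 30 min compound–GPX4 preincubation; final 200 nM GPX4, 100 nM GR, 1 mM GSH, 0.5 mM NADPH.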
# [4] = Quantitative High-Throughput drug screen in 47 multiple myeloma cell lines against the NCATS MIPE library collection: Delta47_JCRB cell viability assay (AID 1918925; note: nearly all actives have a fitted effect of over 45% in size; note: potency is the fitted concentration of half-maximal effect)
# Summary of the method: (§1)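 Primary qHTS used for cherry-picking: cells at 500/well, library compounds for 48 h (37C, 5% CO2), luminescent ATP assay.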
# [5] = Quantitative High-Throughput drug screen in 47 multiple myeloma cell lines against the NCATS MIPE library collection: EJM_DSMZ cell viability assay (AID 1918926; note: nearly all actives have a fitted effect of over 30% in size; note: potency is the fitted concentration of half-maximal effect)
# Summary of the method: as §1
# [6] = Quantitative High-Throughput drug screen in 47 multiple myeloma cell lines against the NCATS MIPE library collection: FR4_PLB cell viability assay (AID 1918924; note: nearly all actives have a fitted effect of over 35% in size; note: potency is the fitted concentration of half-maximal effect)
# Summary of the method: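 Approved and investigational drugs from MIPE 4.0 were added by pin tool to 500 cells per well. After 48 hours at 37C, ATP-based CellTiter-Glo luminescence indicated remaining viability.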
# [7] = target: Luciferin 4-monooxygenase (Photinus pyralis) (UniProt P08659); experiment: Primary firefly luciferase (FLuc) qHTS assay for identification of artifact compounds. (AID 1845220); note: nearly all actives have a fitted effect of over 60% in size
# Summary of the method: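 FLuc 10 nM; luciferin 10 uM; ATP 10 uM; Tris-acetate pH 7.6, Mg-acetate 10 mM; 15 min RT preincubation; 5 min reaction; luminescence.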
# [8] = system: Nanoluciferase (engineered Oplophorus gracilirostris luciferase); experiment: Primary Nanoluciferase (NLuc) qHTS assay for identification of artifact compounds. (AID 1845222);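 note: NLuc secreted into diluted conditioned medium of S16 cells; series mostly up to about 54 µM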
# Summary of the method: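 NLuc from S16 cell medium (1:55) plus test compounds, 15 min, room temperature. Luminescence after Nano-Glo (1:100) addition, 5 min.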
# [9] = Primary fluorescence-based thiol-reactive (MSTI) qHTS assay for identification of artifact compounds. (AID 1845221);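 note: series mostly up to about 54 µM; thiol-reactive compounds lower the probe fluorescence signal; nearly all actives have a fitted effect of over 65% in size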
# Summary of the method: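 In PBS pH 7.4 with 2% DMSO, each compound met 4 uM MSTI for one hour at ambient temperature, shielded from light, before fluorescence detection.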
# [10] = Primary redox qHTS assay for identification of artifact compounds. (AID 1845223)
# Summary of the method: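 Redox-cycling detection via DTT (250 uM final) oxidation coupled to Amplex Red (25 uM)/HRP (250 mU/mL) in HBSS. 15 min preincubation plus 30 min after DTT, room temperature. Ex/Em 525/598 nm; 4-parameter Hill fit against DMSO and 10 uM DA3003.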
smiles,measurement,setting,value
NCCc1ccc(O)c(O)c1,outcome,[1],inactive
same,Potency,[2],inactive
same,Potency,[3],inactive
O=c1n(CCCN2CCN(c3cccc(Cl)c3)CC2)nc2ccccn12,outcome,[1],inactive
same,Potency,[2],inactive
same,Potency,[3],inactive
same,Potency,[4],inactive
same,Potency,[5],inactive
N[C@@H]1CONC1=O,outcome,[1],inactive
same,Potency,[2],inactive
same,Potency,[6],inactive
same,Potency,[4],inactive
same,Potency,[5],inactive
O=C(O)CCc1ccc(NCc2cccc(Oc3ccccc3)c2)cc1,outcome,[1],inactive
same,Potency,[7],inactive
same,outcome,[8],inactive
same,Potency,[6],inactive
same,Potency,[4],inactive
same,Potency,[5],inactive
O=C(O)COCCN1CCN(C(c2ccccc2)c2ccc(Cl)cc2)CC1 (configuration not stated),outcome,[1],inactive
same,Potency,[2],inactive
same,Potency,[3],inactive
same,Potency,[6],inactive
Nc1nc2ccc(OC(F)(F)F)cc2s1,outcome,[1],inactive
same,Potency,[2],inactive
same,Potency,[4],13.2 µM (active)
same,Potency,[5],inactive
CCC(C)N(C)C(=O)c1cc2ccccc2c(-c2ccccc2Cl)n1 (configuration not stated),outcome,[1],inactive
same,Potency,[3],inactive
same,Potency,[6],inactive
same,Potency,[4],inactive
same,Potency,[5],inactive
Cc1[nH]c(=O)c(C#N)cc1-c1ccncc1,outcome,[1],inactive
same,Potency,[2],inactive
same,Potency,[4],7.43 µM (active)
same,Potency,[5],inactive
NC(N)=NC(=O)c1nc(Cl)c(N)nc1N,outcome,[1],inactive
same,Potency,[2],inactive
same,Potency,[3],inactive
same,Potency,[4],8.33 µM (active)
same,Potency,[5],inactive
O=NN(CCCl)C(=O)NCCCl,outcome,[1],inactive
same,Potency,[3],inactive
same,Potency,[4],inactive
same,Potency,[5],inactive
Nc1ccc(S(=O)(=O)Nc2ccnn2-c2ccccc2)cc1,outcome,[1],inactive
same,Potency,[2],inactive
same,Potency,[3],inactive
same,Potency,[4],inactive
same,Potency,[5],inactive
CC(C)C[C@H](NC(=O)[C@@H](O)[C@H](N)Cc1ccccc1)C(=O)O,outcome,[1],inactive
same,Potency,[2],inactive
same,Potency,[3],inactive
same,Potency,[4],20.9 µM (active)
CCOC(=O)C1=C[C@]2(CC)CCCN3CCc4c(n1c1ccccc41)[C@@H]32,outcome,[1],inactive
same,Potency,[2],12.8 µM (active)
same,Potency,[3],inactive
same,Potency,[6],20.9 µM (active)
same,Potency,[4],10.5 µM (active)
same,Potency,[5],20.9 µM (active)
NCCCC(N)(C(=O)O)C(F)F (configuration not stated),outcome,[1],inactive
same,Potency,[2],inactive
same,Potency,[3],inactive
same,Potency,[6],16.6 µM (active)
same,Potency,[5],inactive
N=c1nc(N2CCCCC2)cc(N)n1O,outcome,[1],inactive
same,Potency,[2],inactive
same,Potency,[3],inactive
same,Potency,[6],inactive
same,Potency,[5],inactive
Clc1cccc(Cl)c1NC1=NCCN1,outcome,[1],inactive
same,Potency,[4],inactive
same,Potency,[5],inactive
CCn1cc(C(=O)O)c(=O)c2cc(F)c(N3CCNC(C)C3)c(F)c21 (configuration not stated),outcome,[1],inactive
same,Potency,[2],inactive
same,Potency,[3],inactive
same,Potency,[6],inactive
same,Potency,[5],inactive
C1COC(NC(C2CC2)C2CC2)=N1,outcome,[1],inactive
same,Potency,[2],inactive
same,Potency,[3],inactive
same,Potency,[6],inactive
same,Potency,[5],inactive
CNC(=O)c1ccccc1Sc1ccc2c(/C=C/c3ccccn3)n[nH]c2c1,Potency,[9],inactive
CCCS(=O)(=O)Nc1ccc(F)c(C(=O)c2c[nH]c3ncc(Cl)cc23)c1F,Potency,[9],inactive
O=S(=O)(N=Cc1c(O)ccc2ccccc12)c1cccs1,Potency,[5],inactive
CN(C)C(=O)c1ccc(S(=O)(=O)c2ccc(NC(=O)[C@@](C)(O)C(F)(F)F)c(Cl)c2)cc1,Potency,[3],inactive
same,Potency,[7],inactive
same,outcome,[8],inactive
same,outcome,[10],inactive
same,Potency,[4],10.5 µM (active)
same,Potency,[5],23.5 µM (active)
COCC(=O)NCC=Cc1ccc2ncnc(Nc3ccc(Oc4ccc(C)nc4)c(C)c3)c2c1,Potency,[6],26.4 µM (active)
same,Potency,[4],14.8 µM (active)
COc1cc2nccc(Oc3ccc(NC(=O)NC4CC4)c(Cl)c3)c2cc1C(N)=O,Potency,[3],inactive
same,Potency,[7],inactive
same,outcome,[8],inactive
same,outcome,[10],inactive
same,Potency,[6],23.5 µM (active)
same,Potency,[4],13.2 µM (active)
same,Potency,[5],2.09 µM (active)
Cc1cc2c(C(C)C)c(O)c(O)c(C=O)c2c(O)c1-c1c(C)cc2c(C(C)C)c(O)c(O)c(C=O)c2c1O,Potency,[3],10.1 µM (active) and inactive
same,Potency,[6],10.5 µM (active)
same,Potency,[4],8.33 µM (active)
same,Potency,[5],20.9 µM (active)
CN(C)c1ccc(Nc2nc(N)n(C(=O)c3c(F)cccc3F)n2)cc1,Potency,[7],inactive
same,outcome,[8],inactive
same,outcome,[10],inactive
same,Potency,[4],14.8 µM (active)
same,Potency,[5],20.9 µM (active)
CCN(CC)CCCC(C)Nc1nc(C)cc(Nc2ccc3nc(C)cc(N)c3c2)n1 (configuration not stated),Potency,[3],inactive
same,Potency,[4],4.69 µM (active)
CNC(=O)c1ccc(C)c(-n2c(C)cc(OCc3ccc(F)cc3F)c(Br)c2=O)c1,Potency,[3],inactive
same,Potency,[7],inactive
same,outcome,[8],inactive
same,outcome,[10],inactive
same,Potency,[4],14.8 µM (active)
same,Potency,[5],20.9 µM (active)
CC(C=CC1=C(C)CCCC1(C)C)=CC=CC(C)=CC(=O)O,Potency,[4],11.8 µM (active) and 4.18 µM (active)
same,Potency,[5],13.2 µM (active)
COc1ccc([C@@H]2CC(=O)c3c(O)cc(O[C@@H]4O[C@H](CO[C@@H]5O[C@@H](C)[C@H](O)[C@@H](O)[C@@H]5O)[C@@H](O)[C@H](O)[C@@H]4O)cc3O2)cc1O,Potency,[3],inactive
same,Potency,[6],inactive
same,Potency,[4],inactive
same,Potency,[5],inactive
NC(=O)c1ccc(-c2nc(-c3ccc4c(c3)OCCO4)c(-c3ccccn3)[nH]2)cc1,Potency,[3],inactive
same,Potency,[5],inactive
Cc1ccccc1C(C(=O)NC1CCCC1)N(C(=O)Cn1cnc2ccccc21)c1cccc(F)c1 (configuration not stated),Potency,[4],16.6 µM (active)
same,Potency,[5],inactive
CCCCNc1cc(C(=O)O)cc(S(N)(=O)=O)c1Oc1ccccc1,Potency,[6],inactive
same,Potency,[4],inactive
same,Potency,[5],inactive
Cc1n[nH]c(C)c1Cc1sc2c(c1C(=O)N1C[C@H](O)CO1)c(=O)n(C)c(=O)n2CC(C)C,Potency,[7],inactive
same,outcome,[8],inactive
same,outcome,[10],inactive
same,Potency,[6],inactive
same,Potency,[4],inactive
same,Potency,[5],inactive
COc1ccc(-c2ccc3c(N4CCOCC4)nc(N4C[C@@H](C)O[C@@H](C)C4)nc3n2)cc1CO,Potency,[6],0.469 µM (active)
same,Potency,[4],0.296 µM (active)
same,Potency,[5],1.66 µM (active)
CCOc1ccc(Cc2cc([C@@H]3O[C@H](CO)[C@@H](O)[C@H](O)[C@@H]3O)ccc2Cl)cc1,Potency,[6],inactive
same,Potency,[4],inactive

# Reference: PubChem BioAssay (NCATS)
